Assay results taken from PubChem BioAssay (EPA / NIEHS).
Active and inactive are the calls of the source. Rule for the calls: active = hit-call score of the fitted dose curve at least 0.9, where 1 is the maximum; inactive = score below 0.9.

Columns and labels:
[1] = ATG_CRE_CIS: Attagene CIS-FACTORIAL HepG2 Assay for human cAMP Responsive Element (CRE) binding protein 3 (AID 2282926); settings: HepG2 CRE cis-reporter, Attagene multiplexed mRNA; actives raise or lower the signal
Method in brief: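 Endogenous CRE-binding activity in HepG2 is reported through a cis-regulated transfected reporter. Following a day of exposure, mRNA levels are determined by reverse transcription PCR and fluorescent fragment analysis; fits run in both directions versus DMSO.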

[2] = target: CCAAT/enhancer-binding protein beta (Homo sapiens) (UniProt P17676); test: ATG_C_EBP_CIS: Attagene CIS-FACTORIAL HepG2 Assay for human CCAAT/Enhancer Binding Protein (C/EBP) beta (AID 2282927); settings: HepG2 Attagene cis-factorial transcription factor reporter; actives raise or lower the signal
Method in brief: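 Transiently transfected HepG2 (MRTU library, endogenous TF-driven promoters); 24 h dosing; total RNA → oligo(dT) RT → PCR → 6-FAM primer extension → HpaI digest → CE; fit bidirectionally vs DMSO.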

[3] = ATG_CMV_CIS: Attagene CIS-FACTORIAL HepG2 Assay for human CMV (Internal Marker) (AID 2282928); settings: HepG2 CMV promoter reporter, transcription factor profiling; actives raise or lower the signal;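 note: endpoint acts as a background internal control marker rather than a target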
Method in brief: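 Endogenous transcription factor activity read in HepG2 via transfected cis-promoter reporter units. After 24 h dosing, reporter mRNA measured by RT-PCR/capillary electrophoresis; gain or loss of signal fit relative to DMSO.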

[4] = ATG_DR4_LXR_CIS: Attagene CIS-FACTORIAL HepG2 Assay for human Liver X Receptor (LXR), DR4 submotif (AID 2282929); settings: HepG2 Attagene DR4 cis-reporter, mRNA transcription; actives raise or lower the signal
Method in brief: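 HepG2, transient MRTU transfection, cis-element (DR4) promoter; 24 h compound exposure; total RNA → oligo(dT) RT → PCR → 6-FAM primer extension → HpaI cut → CE. Gain/loss vs DMSO, bidirectional fit.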

[5] = target: Aryl hydrocarbon receptor (Homo sapiens) (UniProt P35869); test: ATG_Ahr_CIS: Attagene CIS-FACTORIAL HepG2 Assay for human Aryl Hydrocarbon Receptor (Ahr) (AID 2282930); settings: HepG2 AhR cis-factorial reporter transcription; actives raise or lower the signal
Method in brief: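 Read-out: reporter mRNA quantified by RT-PCR with fluorescent primer extension and capillary electrophoresis. Human HepG2 liver cells carried transfected cis-promoter reporter units and were exposed to chemical for 24 h; gain or loss fitted relative to DMSO.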

[6] = ATG_AP_1_CIS: Attagene CIS-FACTORIAL HepG2 Assay for human Activator Protein 1 (AP-1) (AID 2282931); settings: HepG2 Attagene cis-factorial AP-1 reporter mRNA; actives raise or lower the signal
Method in brief: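 Transient MRTU transfection of HepG2 → 24 h chemical treatment → RNA isolation, RT-PCR, 6-FAM labelling, HpaI digest → capillary electrophoresis. Fit: bidirectional, DMSO negative control.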

[7] = ATG_AP_2_CIS: Attagene CIS-FACTORIAL HepG2 Assay for human Activator Protein 2 (AP-2) (AID 2282932); settings: HepG2 AP-2 cis-reporter, Attagene transcription factor profiling; actives raise or lower the signal
Method in brief: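 Multiplexed mRNA reporter assay in HepG2: cis-regulated units report endogenous factor activity after 24 h treatment. Fluorescence from capillary electrophoresis of RT-PCR products gives the signal, with DMSO as baseline.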

[8] = ATG_BRE_CIS: Attagene CIS-FACTORIAL HepG2 Assay for human Bone Morphogenetic Protein (BMP) Response Element (BRE) (AID 2282933); settings: HepG2 BMP response element reporter, Attagene transcription factor profiling; actives raise or lower the signal
Method in brief: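 HepG2 cells transiently transfected with multiplexed cis-element reporter units were dosed with chemical for 24 h. Reporter mRNA was measured by RT-PCR with fluorescent labelling, HpaI digestion and capillary electrophoresis; bidirectional fitting relative to DMSO.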

[9] = target: Retinoic acid receptor alpha (Homo sapiens) (UniProt P10276); test: ATG_DR5_RAR_CIS: Attagene CIS-FACTORIAL HepG2 Assay for human Retinoic Acid Receptor Alpha (RARE), DR5 submotif (AID 2282934); settings: HepG2 Attagene cis-factorial RARE DR5 reporter, mRNA; actives raise or lower the signal
Method in brief: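 Read-out: DR5-driven reporter transcript measured by RT-PCR, 6-FAM primer extension, HpaI digest and capillary electrophoresis. Human HepG2 liver cells carry transiently transfected cis-element reporter constructs; dosing lasts 24 h. Gain or loss of signal fitted against DMSO baseline.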

[10] = target: Transcription factor E2F1 (Homo sapiens) (UniProt Q01094); test: ATG_E2F_CIS: Attagene CIS-FACTORIAL HepG2 Assay for human E2F Transcription Factor 1 (AID 2282935); settings: HepG2 Attagene cis-reporter, E2F reporter RNA transcripts; actives raise or lower the signal
Method in brief: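 Measures reporter transcript levels via RT-PCR with capillary electrophoresis detection in HepG2 cells harboring cis-regulated reporter units; 24 h post-dose; bidirectional curve fitting with DMSO as baseline.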

[11] = ATG_E_Box_CIS: Attagene CIS-FACTORIAL HepG2 Assay for human Enhancer Box (E-box) (AID 2282936); settings: HepG2 E-box cis-reporter transcription, actives raise or lower the signal
Method in brief: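 First, HepG2 cells receive multiple cis-regulated reporter constructs by transient transfection. Next, chemicals are applied for 24 h. Finally, reporter mRNA is quantified via RT-PCR and capillary electrophoresis, with DMSO as baseline.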

[12] = ATG_EGR_CIS: Attagene CIS-FACTORIAL HepG2 Assay for human Early Growth Response 1 (EGR1) (AID 2282938); settings: HepG2 Attagene CIS-FACTORIAL EGR reporter mRNA; actives raise or lower the signal
Method in brief: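 Transient transfection of human HepG2 with multiple cis-regulated reporter units, chemical exposure 24 h, total RNA isolated. Reverse transcription, PCR, fluorescent labelling and capillary electrophoresis quantify reporter transcripts; activity fitted bidirectionally against DMSO.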

[13] = ATG_M_19_CIS: Attagene CIS-FACTORIAL HepG2 Assay for M19 Transcription Factor (Internal Marker) (AID 2282939); settings: HepG2 Attagene CIS-FACTORIAL M19 internal marker reporter; actives raise or lower the signal
Method in brief: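 HepG2 cells transiently transfected with cis-regulated multiple reporter transcription units were dosed for 24 h; reporter mRNA was quantified by RT-PCR, 6-FAM primer-extension labelling, HpaI digestion and capillary electrophoresis, with bidirectional fitting against DMSO baseline.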

[14] = ATG_Ets_CIS: Attagene CIS-FACTORIAL HepG2 Assay for human Erythroblast Transformation Specific (ETS) (AID 2282941); settings: HepG2 ETS cis-reporter transcription, actives raise or lower the signal
Method in brief: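 Steps: transfect HepG2 with multiple reporter units; treat compound 24 h; isolate RNA, DNase-treat, reverse-transcribe; PCR-amplify, label with 6-FAM, digest with HpaI; separate by capillary electrophoresis. Activity fitted both directions versus DMSO.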

[15] = target: Hepatocyte nuclear factor 3-beta (Homo sapiens) (UniProt Q9Y261); test: ATG_FoxA2_CIS: Attagene CIS-FACTORIAL HepG2 Assay for human Forkhead box A2 (FOXA2) (AID 2282942); settings: HepG2 cis-reporter transcription factor activity, 24 h; actives raise or lower the signal
Method in brief: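 Transient MRTU transfection of HepG2 liver cells; 24 h treatment; total RNA → oligo(dT) RT → PCR → FAM primer extension → HpaI cut → CE. Bidirectional fit vs DMSO.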

[16] = ATG_FoxO_CIS: Attagene CIS-FACTORIAL HepG2 Assay for human Forkhead box O (FoxO) (AID 2282943); settings: HepG2 Attagene cis-reporter, FoxO element, mRNA; actives raise or lower the signal
Method in brief: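 Read-out: fluorescence of 6-FAM-labelled reporter cDNA fragments resolved by capillary electrophoresis. Transiently transfected HepG2 cells were dosed for 24 h; activity fitted in both directions relative to DMSO controls.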

[17] = ATG_GATA_CIS: Attagene CIS-FACTORIAL HepG2 Assay for human GATA Binding Protein (AID 2282944); settings: HepG2 GATA cis-element reporter, Attagene multiplex mRNA; actives raise or lower the signal
Method in brief: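 HepG2 cells transiently transfected with multiplexed cis-element reporter units reflecting endogenous transcription factor activity; reporter mRNA measured after 24 h dosing by RT-PCR, 6-FAM labeling, HpaI digestion and capillary electrophoresis. Bidirectional fitting versus DMSO baseline.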

[18] = ATG_GLI_CIS: Attagene CIS-FACTORIAL HepG2 Assay for human Zinc Finger Protein GLI1 (AID 2282945); settings: HepG2, Attagene cis-factorial reporter mRNA, GLI element; actives raise or lower the signal
Method in brief: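 Transiently transfected HepG2 cells report endogenous transcription factor activity via cis-element-driven reporter units. After 24 h compound exposure, reporter mRNA was measured by RT-PCR with capillary electrophoresis; bidirectional fitting against DMSO baseline.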

[19] = ATG_M_61_CIS: Attagene CIS-FACTORIAL HepG2 Assay for M61 Transcription Factor (Internal Marker) (AID 2282937); settings: HepG2 Attagene CIS-FACTORIAL M61 internal marker reporter; actives raise or lower the signal
Method in brief: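 Human liver HepG2, transient MRTU transfection (cis promoter elements), 24 h compound. Total RNA → oligo(dT) RT → PCR → FAM label → HpaI → CE. Internal background marker; bidirectional fitting, DMSO = baseline.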

Measured: AC50

Sequence of Transcription factor E2F1 (Homo sapiens) (Q01094 whole entry, looked up): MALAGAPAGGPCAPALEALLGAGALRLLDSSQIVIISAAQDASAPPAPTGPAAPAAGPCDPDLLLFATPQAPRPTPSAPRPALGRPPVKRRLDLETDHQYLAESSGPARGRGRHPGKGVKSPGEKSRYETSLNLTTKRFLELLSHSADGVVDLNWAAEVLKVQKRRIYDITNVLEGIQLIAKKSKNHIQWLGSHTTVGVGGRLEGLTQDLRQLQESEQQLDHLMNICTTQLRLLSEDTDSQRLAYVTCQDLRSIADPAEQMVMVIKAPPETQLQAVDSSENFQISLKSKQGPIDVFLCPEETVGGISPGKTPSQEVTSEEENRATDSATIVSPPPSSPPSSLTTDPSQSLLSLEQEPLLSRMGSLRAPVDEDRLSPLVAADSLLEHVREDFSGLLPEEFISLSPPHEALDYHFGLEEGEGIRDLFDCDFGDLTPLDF
Sequence of CCAAT/enhancer-binding protein beta (Homo sapiens) (P17676 whole entry, looked up): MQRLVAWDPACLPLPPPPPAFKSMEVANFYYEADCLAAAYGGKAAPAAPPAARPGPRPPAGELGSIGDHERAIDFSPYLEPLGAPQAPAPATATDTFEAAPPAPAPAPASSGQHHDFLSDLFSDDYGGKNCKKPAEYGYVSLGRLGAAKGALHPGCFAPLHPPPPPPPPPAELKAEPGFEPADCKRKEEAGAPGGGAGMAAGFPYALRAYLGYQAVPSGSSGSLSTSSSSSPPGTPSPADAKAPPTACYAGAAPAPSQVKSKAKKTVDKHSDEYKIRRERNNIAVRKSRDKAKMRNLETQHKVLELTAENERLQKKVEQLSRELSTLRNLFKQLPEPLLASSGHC
Sequence of Retinoic acid receptor alpha (Homo sapiens) (P10276 whole entry, looked up): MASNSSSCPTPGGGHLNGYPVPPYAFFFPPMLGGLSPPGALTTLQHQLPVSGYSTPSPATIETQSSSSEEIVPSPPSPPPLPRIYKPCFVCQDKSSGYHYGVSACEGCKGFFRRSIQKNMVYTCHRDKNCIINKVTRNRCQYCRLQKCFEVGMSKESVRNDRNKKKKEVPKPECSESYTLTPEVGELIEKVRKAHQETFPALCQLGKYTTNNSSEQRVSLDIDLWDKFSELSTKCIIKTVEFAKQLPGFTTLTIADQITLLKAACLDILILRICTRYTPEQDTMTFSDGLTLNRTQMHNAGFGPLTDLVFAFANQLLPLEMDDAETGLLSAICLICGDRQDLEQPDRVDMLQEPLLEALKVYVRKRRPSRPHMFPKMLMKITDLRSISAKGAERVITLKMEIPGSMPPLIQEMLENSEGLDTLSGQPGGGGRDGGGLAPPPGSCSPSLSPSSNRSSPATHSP
Sequence of Hepatocyte nuclear factor 3-beta (Homo sapiens) (Q9Y261 whole entry, looked up): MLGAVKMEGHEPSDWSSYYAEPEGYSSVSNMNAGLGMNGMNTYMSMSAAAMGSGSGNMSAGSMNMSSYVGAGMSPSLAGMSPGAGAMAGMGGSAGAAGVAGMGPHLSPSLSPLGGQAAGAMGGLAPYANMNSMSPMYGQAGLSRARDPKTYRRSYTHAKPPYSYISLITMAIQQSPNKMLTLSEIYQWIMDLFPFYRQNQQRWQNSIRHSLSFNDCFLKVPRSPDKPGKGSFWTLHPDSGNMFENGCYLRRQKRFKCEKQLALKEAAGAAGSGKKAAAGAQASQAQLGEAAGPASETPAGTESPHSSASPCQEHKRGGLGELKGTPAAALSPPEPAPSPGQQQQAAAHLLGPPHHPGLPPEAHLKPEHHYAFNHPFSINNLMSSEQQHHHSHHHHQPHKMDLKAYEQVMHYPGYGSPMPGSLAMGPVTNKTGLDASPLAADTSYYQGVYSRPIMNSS
Sequence of Aryl hydrocarbon receptor (Homo sapiens) (P35869 whole entry, looked up): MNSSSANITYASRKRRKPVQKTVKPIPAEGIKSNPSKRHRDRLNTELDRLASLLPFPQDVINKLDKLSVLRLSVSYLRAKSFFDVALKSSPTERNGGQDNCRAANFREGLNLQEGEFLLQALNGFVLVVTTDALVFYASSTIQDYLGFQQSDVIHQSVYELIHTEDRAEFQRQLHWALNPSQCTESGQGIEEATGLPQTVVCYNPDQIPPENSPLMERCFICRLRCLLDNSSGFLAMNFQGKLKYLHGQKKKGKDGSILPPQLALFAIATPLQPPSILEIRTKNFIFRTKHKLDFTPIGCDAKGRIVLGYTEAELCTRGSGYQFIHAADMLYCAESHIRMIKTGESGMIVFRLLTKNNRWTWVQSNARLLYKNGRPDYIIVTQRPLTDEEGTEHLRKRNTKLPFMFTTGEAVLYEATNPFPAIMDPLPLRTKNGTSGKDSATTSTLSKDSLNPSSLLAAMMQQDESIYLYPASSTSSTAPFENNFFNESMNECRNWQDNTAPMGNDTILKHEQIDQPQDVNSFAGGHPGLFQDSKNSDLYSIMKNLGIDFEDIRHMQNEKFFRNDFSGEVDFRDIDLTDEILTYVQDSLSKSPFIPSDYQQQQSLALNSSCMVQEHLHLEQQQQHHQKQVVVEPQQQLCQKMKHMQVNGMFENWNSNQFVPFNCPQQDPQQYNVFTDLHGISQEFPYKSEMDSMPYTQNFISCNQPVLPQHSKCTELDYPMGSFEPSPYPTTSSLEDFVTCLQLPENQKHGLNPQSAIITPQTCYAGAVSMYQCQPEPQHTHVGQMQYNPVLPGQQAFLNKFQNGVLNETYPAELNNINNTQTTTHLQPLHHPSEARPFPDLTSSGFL

CC(=O)CC(=O)Nc1ccccc1
not listed: [19]
inactive: all other assays above

CCOC(=O)C(C#N)=C(c1ccccc1)c1ccccc1
active: [1] 63 µM | [4] 29.6 µM | [6] 178 µM | [8] 125 µM | [12] 20 µM
not listed: [13]
inactive: all other assays above

C=CC(=C)CCCC(C)(C)OC(C)=O
not listed: [12]
inactive: all other assays above

CCCC(O)C(O)CO (centres undefined)
active: [5] 0.16 µM
not listed: [13]
inactive: all other assays above

CN1C(=O)c2ccccc2C1=O
not listed: [13]
inactive: all other assays above

c1ccc2cc(Nc3ccc(Nc4ccc5ccccc5c4)cc3)ccc2c1
active: [5] 4 µM
not listed: [12]
inactive: all other assays above

CCOC(=O)c1ccc(N)cc1
not listed: [13]
inactive: all other assays above

COc1ccc(CCN2CCC(Nc3nc4ccccc4n3Cc3ccc(F)cc3)CC2)cc1
not listed: [19]
inactive: all other assays above
